The entries come from a sample that favours hits as a whole.
14-3-3g Raf = alters human 14-3-3 gamma binding to Raf peptide; AID 422; hit rate 0.19% among 160,000; P61981; FP, 14-3-3gamma / TMR-pS259-Raf peptide binding; inhibition, % at 40 µM; in the data active = inhibition above about 30%;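 also: 0% = protein plus tracer without compound and 100% = blank with tracer alone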
Target sequence (P61981 whole entry, looked up): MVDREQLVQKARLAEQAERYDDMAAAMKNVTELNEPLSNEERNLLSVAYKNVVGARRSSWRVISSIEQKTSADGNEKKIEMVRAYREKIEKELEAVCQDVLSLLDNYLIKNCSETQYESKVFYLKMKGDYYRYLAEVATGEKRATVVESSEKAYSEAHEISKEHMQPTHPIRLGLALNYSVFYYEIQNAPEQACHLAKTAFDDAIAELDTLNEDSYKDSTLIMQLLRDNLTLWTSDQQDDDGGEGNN
Starred values were filed as active, the others as inactive.

SMILES | 14-3-3g Raf
CCN1C(=S)OC(=CN(C(C)=O)c2ccccc2)C1=S | -54
Cc1ccc(N=Cc2cc(-c3ccccc3)oc2S)c(C)c1 | 90*
Cc1noc(C)c1S(=O)(=O)N1CCN(c2ccccc2F)CC1 | 1
CCc1ccc(NS(=O)(=O)c2ccc3[nH]cc(C(=O)NCc4ccccc4)c(=O)c3c2)cc1 | -15
Cc1ccc(C)c(Nc2ccc([N+](=O)[O-])c3nonc23)c1 | 34*
CCCCSc1nnc2c(n1)OC(c1ccccc1OC)Nc1ccccc1-2 (stereo unspecified) | -1
CCSc1nnc2c(n1)OC(C1CC=C(C)CC1C)Nc1ccccc1-2 (stereo unspecified) | -31
O=C(NCCc1ccccc1)c1cc2nc(-c3ccco3)cc(C(F)(F)Cl)n2n1 | -37
COc1ccc(OC)c(NC(=O)CCN2CCCCC2)c1 | 3
Cc1ccc(N=Cc2cc(Cl)cc([N+](=O)[O-])c2O)c(O)c1 | -52
COCCOC(=O)C1=C(C)NC(=O)NC1c1c(OC)ncnc1OC (stereo unspecified) | -7
COc1cc(-c2nc(Nc3cccc(Cl)c3)c3ccccc3n2)cc(OC)c1OC | 2
O=C(NCc1ccc2c(c1)OCO2)C1CCN(c2nc3cc(Cl)ccc3s2)CC1 | -22
Cc1ccc(CSc2nnc3c(n2)OC(c2cccc(C)n2)Nc2ccccc2-3)cc1 (stereo unspecified) | 32*
Cn1c(=O)c(N2CCOCC2)c2c3c(cccc31)C(=O)c1ccccc1-2 | 50*
COc1ccc(OC)c(NC(=O)c2c(C)c(-c3ccccc3)nc3ccccc23)c1 | 53*
CCOc1ccccc1-n1cnc2cc(C(=O)NCc3ccco3)ccc21 | -14
O=C1c2ccccc2-c2onc3ccc(Nc4ccc(Cl)cc4)c1c23 | -285
Cc1cccc(Oc2cc(NC(=O)c3cc4nc(-c5ccco5)cc(C(F)(F)F)n4n3)cc([N+](=O)[O-])c2)c1 | -12
O=C(Nc1ccccc1Cl)c1ccc(F)c(S(=O)(=O)N2CCCc3ccccc32)c1 | 31*
CCC(=O)N1CCc2cc(Br)cc(S(=O)(=O)CCC(=O)N(C)c3ccc(OC)cc3)c21 | 0
O=C(NCc1ccccc1Cl)c1ccc(N2CC3CC(C2)c2cccc(=O)n2C3)c(NS(=O)(=O)c2ccc3c(c2)OCCO3)c1 (stereo unspecified) | -2
O=C(Nc1cccc(N=Cc2c(O)ccc3cc([N+](=O)[O-])ccc23)c1)c1ccc(F)cc1 | -1
Cc1ccc(C)c(Cc2c(C)nc3c(C(=O)NCc4ccccc4Cl)cnn3c2C)c1 | -8
CCc1ccc(C2Nc3ccc(Br)cc3-c3nnc(SC)nc3O2)cc1 (stereo unspecified) | 0
SMILES | 14-3-3g Raf
Cc1ccc(-c2nc3cc(N=Cc4cc(Cl)ccc4O)ccc3o2)cc1 | -7
CCC(=O)Nc1ccc2nc(SCC(=O)NCc3ccco3)sc2c1 | -28
O=C(COc1ccc2c(c1)C(=O)CC1(CCCCC1)O2)NCc1ccccn1 | -10
CCCOc1c(Br)cc(C2C3=C(CCCC3=O)N(CC)C3=C2C(=O)CCC3)cc1OCC | -10
C=CCC1C=CCC(CC=C)N1CCO (stereo unspecified) | 106*
CC(=O)N1CCC2(CC1)CC(=O)c1cc(OCC(=O)NCc3ccccn3)ccc1O2 | 103*
CSc1nnc2c3cc(F)ccc3n(Cc3ccccc3)c2n1 | 113*
O=C(O)CCCNc1cc(N2CCC3(CC2)OCCO3)c2noc3c2c1C(=O)c1ccccc1-3 | -52
COc1ccc(NC(=O)C2=C(C)NC(=O)NC2c2ccccc2Br)cc1 (stereo unspecified) | 12
Cc1cc(O)c(C=Nc2ccc(C(=O)O)cc2)c(C)c1Cl | 3
NC(=O)C1CCN(C(=O)CCNC(=O)Cn2cnc3sc4c(c3c2=O)CCCC4)CC1 | 4
COc1ccc(S(=O)(=O)NCCC(=O)N2CCN(C)CC2)cc1 | 4
COCCCNC(=O)C(=O)NCc1cccnc1 | 1
CCN1C(=O)c2cccc3c(S(=O)(=O)N4CCCc5ccccc54)ccc1c23 | 33*
O=C1c2ccccc2-c2onc3ccc(NCCCn4ccnc4)c1c23 | 2
C=CCOC(=O)c1ccc2c(c1)C(=O)N(c1ccccc1)C2=O | 2
CCOc1cc(C2C(C(=O)OC)=CN(C(C)C)C=C2C(=O)OC)cc(Br)c1O | 0
CCOC(=O)Cn1cc(C(=O)C2CC2)c2ccccc21 | -7
CSc1nnc2c(n1)OC(c1ccccc1F)Nc1ccc(Br)cc1-2 (stereo unspecified) | -117
Cn1nnc2cc(C(=O)Nc3cccnc3)ccc21 | 3
Clc1cc2c(cc1CSc1nnnn1-c1ccccc1)OCO2 | -1
O=C(C[n+]1ccc2ccccc2c1)c1ccccc1 | 45*
O=C(O)C1CCCN1S(=O)(=O)c1ccc(F)cc1 (stereo unspecified) | -6
Cc1cccc(C2C=C(c3ccc(Cl)cc3)Nc3nnnn32)c1 (stereo unspecified) | -20
NC(=O)c1ccc(N2CCCCC2)c(N2C(=O)C3C4C=CC(C4)C3C2=O)c1 (stereo unspecified) | 2
SMILES | 14-3-3g Raf
O=c1[nH]c2ccc(S(=O)(=O)N3CCc4ccccc4C3)cc2o1 | -5
CCSc1nnc2c(n1)OC(c1ccccc1Cl)Nc1ccccc1-2 (stereo unspecified) | 98*
N#Cc1c(Nc2ccccc2)sc(C(=O)C23CC4CC(CC(C4)C2)C3)c1N | -2
COc1ccc(/C(O)=C2\C(=O)C(=O)N(CCN(C)C)C2c2ccc(C(C)C)cc2)cc1 (stereo unspecified) | 0
CN(C(=O)c1ccc(N2CCN(c3ccccn3)CC2)c([N+](=O)[O-])c1)C1CCCCC1 | -6
COc1cc(OC)c(C=Nc2cc([N+](=O)[O-])ccc2C)cc1Br | -5
CCOC(=O)c1c(C(C)(C)C)oc2ccc(OCc3ccc(F)cc3)cc12 | 1
Cc1oc(NC(=O)C(F)(F)F)c(C#N)c1C | 33*
COc1ccc(-c2cc(C(F)(F)F)n3nc(C(=O)N4CCc5cc(OC)c(OC)cc5C4C)cc3n2)cc1OC (stereo unspecified) | -34
COc1ccc(NC(=O)Cn2c(=O)n(-c3cc(OC)cc(OC)c3)c(=O)c3sccc32)cc1 | -11
C1COCCOCCN(CCOCCOCCN2CCOCCOCCOCCOCC2)CCOCCO1 | 1
NC(=O)c1c(NC(=O)c2ccc(Cl)cc2)sc2c1CCCC2 | 40*
Cc1ccc(-c2nc3cc(N=Cc4cc(C)cc([N+](=O)[O-])c4O)ccc3o2)cc1 | 53*
O=C(Nc1ccccn1)c1ccc2c(=O)n(Cc3ccccc3Cl)c(=S)[nH]c2c1 | -7
Cn1c(=O)oc2cc(S(=O)(=O)NCC3COc4ccccc4O3)ccc21 (stereo unspecified) | -6
COC(=O)C(C(=O)OC)c1cc(Br)c2noc3c2c1C(=O)c1ccccc1-3 | -57
CCCSc1nnc2c(n1)OC(c1cccc(OCC)c1OC)Nc1ccccc1-2 (stereo unspecified) | -72
C=CCn1c(=S)[nH]c2c1c(=O)n(C)c(=O)n2C | 4
CN(C)c1ccc(-c2nc3cc(N=Cc4cc(Cl)ccc4O)ccc3o2)cc1 | -36
CCOC(=O)Cc1c(C)nc2c(C#N)cnn2c1C | -4
CN1CCN(c2ccc([N+](=O)[O-])cc2S(=O)(=O)N2CCCC2)CC1 | 39*
CCNc1cccc2c1C(=O)N(C)C2=O | -15
CCOC(=O)C1=C(C)NC(=O)N(C(C)=O)C1c1ccccc1Cl (stereo unspecified) | -4

Source: PubChem (Emory University Molecular Libraries Screening Center)
